Measurements published in PubChem BioAssay (EPA / NIEHS).
Active and inactive are the calls of the source. The calls were made as follows: active = hit-call score of the fitted dose curve at least 0.9, where 1 is the maximum; inactive = score below 0.9.

Columns and labels:
[1] = read-out: Matrix Metallopeptidase 1 (MMP1), MMP1 (gene 4312); assay: BSK_BE3C_MMP1: BioMAP Diversity Plus: BE3C Assay for Matrix Metallopeptidase 1 (MMP1) Biomarker Activity (AID 2283024); details: primary human bronchial epithelial cells; actives raise or lower the signal
Procedure, shortened: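 In this multiplexed primary-cell system, human bronchial epithelium received chemicals for 24 h before an ELISA for MMP1. Values reflect bidirectional fits normalised to the DMSO baseline.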

[2] = read-out: Pselectin, SELP (gene 6403); assay: BSK_4H_Pselectin: BioMAP Diversity Plus: 4H Assay for Pselectin Biomarker Activity (AID 2283026); details: primary human endothelial cells (HUVEC); actives raise or lower the signal
Procedure, shortened: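 Bidirectional fits against DMSO gave the endpoint. Cells: primary human umbilical vein endothelium, chemical-treated for 24 h before ELISA detection of P-selectin.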

[3] = BSK_4H_SRB: Viability Assessment in the BioMAP Diversity Plus: 4H Assay (AID 2283027); details: primary human endothelial cells (HUVEC);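 also: cells exposed to compound for 24 h before staining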;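 as to AC50: curves fitted both ways versus DMSO so AC50 may be loss or gain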
Procedure, shortened: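 Cytotoxicity readout: sulforhodamine B (0.1%) staining of total protein after 10% TCA fixation, measured at 560 nm in human umbilical vein endothelium at 24 h. DMSO set the baseline; fitting was bidirectional.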

[4] = BSK_BE3C_SRB: Viability Assessment in the BioMAP Diversity Plus: BE3C Assay (AID 2283028); details: primary human bronchial epithelial cells;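 as to AC50: fitted both ways so AC50 may mark signal gain or loss versus DMSO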
Procedure, shortened: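 Cytotoxicity read-out: SRB (0.1%) staining of TCA-fixed (10%) human lung bronchial epithelial cells, absorbance 560 nm, 24 h post-dosing. Curves fitted both directions relative to DMSO.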

[5] = read-out: Thrombomodulin, THBD (gene 7056); assay: BSK_3C_Thrombomodulin: BioMAP Diversity Plus: 3C Assay for Thrombomodulin Biomarker Activity (AID 2283029); details: primary human endothelial cells (HUVEC); actives raise or lower the signal
Procedure, shortened: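 In a multiplexed primary-cell system, human umbilical vein endothelium received chemical and was assayed 24 h later for thrombomodulin by ELISA. Parallel cultures were SRB-stained (0.1% SRB after 10% TCA fixation, read at 560 nm) to flag cytotoxicity.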

[6] = read-out: Urokinase-type plasminogen activator receptor (uPAR), PLAUR (gene 5329); assay: BSK_4H_uPAR: BioMAP Diversity Plus: 4H Assay for Urokinase-type plasminogen activator receptor (uPAR) Biomarker Activity (AID 2283030); details: primary human endothelial cells (HUVEC); actives raise or lower the signal
Procedure, shortened: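 uPAR level read by ELISA on HUVEC cultures (BioMAP 4H) 24 h post-dosing, analyzed for gain or loss relative to DMSO. Parallel SRB staining assessed overt cytotoxicity.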

[7] = read-out: Vascular endothelial growth factor receptor 2 (Homo sapiens) (UniProt P35968); assay: BSK_4H_VEGFRII: BioMAP Diversity Plus: 4H Assay for Vascular endothelial growth factor receptor 2 (VEGFR2) Biomarker Activity (AID 2283031); details: primary human endothelial cells (HUVEC); actives raise or lower the signal;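 as to AC50: cell-surface VEGFR2 protein level quantified by ELISA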
Procedure, shortened: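 Measured by ELISA after 24 h of compound treatment: VEGFR2 on primary human umbilical vein endothelial cells, fitted in both directions relative to DMSO. Parallel cultures received SRB staining (560 nm) for overt cytotoxicity.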

[8] = read-out: Human Leukocyte Antigen - DR isotype (HLADR), HLA-DRA (gene 3122); assay: BSK_BE3C_HLADR: BioMAP Diversity Plus: BE3C Assay for Human Leukocyte Antigen - DR isotype (HLADR) Biomarker Activity (AID 2283032); details: primary human bronchial epithelial cells; actives raise or lower the signal
Procedure, shortened: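 BioMAP BE3C format: human bronchial epithelium, 24 h compound treatment, ELISA detection of HLA-DR, with bidirectional analysis relative to DMSO.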

[9] = read-out: Vascular cell adhesion molecule 1 (VCAM1), VCAM1 (gene 7412); assay: BSK_4H_VCAM1: BioMAP Diversity Plus: 4H Assay for Vascular cell adhesion molecule 1 (VCAM1) Biomarker Activity (AID 2283033); details: primary human endothelial cells (HUVEC); actives raise or lower the signal
Procedure, shortened: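 In this human endothelial (HUVEC) system, biomarker ELISA was run 24 h after compound addition, and total protein in parallel wells was assessed by SRB at 560 nm; DMSO served as negative control.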

[10] = read-out: Interferon-gamma inducible Protein 10 (IP10), CXCL10 (gene 3627); assay: BSK_BE3C_IP10: BioMAP Diversity Plus: BE3C Assay for Interferon-gamma inducible Protein 10 (IP10) Biomarker Activity (AID 2283034); details: primary human bronchial epithelial cells; actives raise or lower the signal
Procedure, shortened: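 BE3C cells (human bronchial epithelial, primary); 24 h exposure; ELISA for IP-10; DMSO-referenced bidirectional fit.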

[11] = read-out: Monokine induced gamma interferon (MIG), CXCL9 (gene 4283); assay: BSK_BE3C_MIG: BioMAP Diversity Plus: BE3C Assay for Monokine induced gamma interferon (MIG) Biomarker Activity (AID 2283035); details: primary human bronchial epithelial cells; actives raise or lower the signal
Procedure, shortened: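 hu bronchial epithelial 1° cells, 24 h cpd; MIG by ELISA; bidirectional fit, DMSO = baseline.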

[12] = read-out: Transforming growth factor beta 1 (TGFb1), TGFB1 (gene 7040); assay: BSK_BE3C_TGFb1: BioMAP Diversity Plus: BE3C Assay for Transforming growth factor beta 1 (TGFb1) Biomarker Activity (AID 2283036;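 also: TGF-b1 protein level measured by ELISA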); details: primary human bronchial epithelial cells; actives raise or lower the signal
Procedure, shortened: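 TGF-b1 measured via ELISA, 24 h after chemical dosing of human bronchial epithelial cells (BE3C). Overt cytotoxicity assessed in parallel by SRB (0.1%, TCA-fixed, 560 nm); analysis bidirectional relative to DMSO.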

[13] = read-out: Plasminogen activator inhibitor-1 (PAI1), SERPINE1 (gene 5054); assay: BSK_BE3C_PAI1: BioMAP Diversity Plus: BE3C Assay for Plasminogen activator inhibitor-1 (PAI1) Biomarker Activity (AID 2283037); details: primary human bronchial epithelial cells; actives raise or lower the signal
Procedure, shortened: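 In this multiplexed primary-cell system, bronchial epithelial cells receive test chemical and are sampled at 24 h. PAI-1 is read by ELISA, with DMSO serving as negative control for bidirectional fitting.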

[14] = read-out: urokinase plasminogen activator (uPA), PLAU (gene 5328); assay: BSK_BE3C_uPA: BioMAP Diversity Plus: BE3C Assay for urokinase plasminogen activator (uPA) Biomarker Activity (AID 2283038); details: primary human bronchial epithelial cells; actives raise or lower the signal
Procedure, shortened: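 ELISA for uPA on human primary bronchial epithelial cultures 24 h post-treatment, gain or loss against DMSO. Parallel SRB staining (0.1% after 10% TCA fixation, 560 nm) assessed overt cytotoxicity.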

[15] = read-out: Urokinase-type plasminogen activator receptor (uPAR), PLAUR (gene 5329); assay: BSK_BE3C_uPAR: BioMAP Diversity Plus: BE3C Assay for Urokinase-type plasminogen activator receptor (uPAR) Biomarker Activity (AID 2283039); details: primary human bronchial epithelial cells; actives raise or lower the signal
Procedure, shortened: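 Chemically treated human bronchial epithelial cells (lung primary) are assayed for uPAR by ELISA after 24 h, with data fitted in both directions using DMSO as negative control.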

[16] = read-out: Interleukin-6 (IL6), IL6 (gene 3569); assay: BSK_CASM3C_IL6: BioMAP Diversity Plus: CASM3C Assay for Interleukin-6 (IL6) Biomarker Activity for (AID 2283040); details: primary human coronary artery smooth muscle cells; actives raise or lower the signal
[17] = read-out: Tissue plasminogen activator (tPA), PLAT (gene 5327); assay: BSK_BE3C_tPA: BioMAP Diversity Plus: BE3C Assay for Tissue plasminogen activator (tPA) Biomarker Activity (AID 2283041); details: primary human bronchial epithelial cells; actives raise or lower the signal
Procedure, shortened: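 Using human lung primary bronchial epithelial cells, tPA was measured by ELISA 24 h after dosing; data fitted relative to DMSO.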

[18] = read-out: Interleukin-8 (IL8), CXCL8 (gene 3576); assay: BSK_CASM3C_IL8: BioMAP Diversity Plus: CASM3C Assay for Interleukin-8 (IL8) Biomarker Activity (AID 2283042); details: primary human coronary artery smooth muscle cells; actives raise or lower the signal;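 also: IL-8 protein level quantified by ELISA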
[19] = read-out: Human Leukocyte Antigen - DR isotype (HLADR), HLA-DRA (gene 3122); assay: BSK_CASM3C_HLADR: BioMAP Diversity Plus: CASM3C Assay for Human Leukocyte Antigen - DR isotype (HLADR) Biomarker Activity (AID 2283043); details: primary human coronary artery smooth muscle cells; actives raise or lower the signal;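 also: cell-surface HLA-DR protein level quantified by ELISA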
[20] = BSK_3C_Vis: BioMAP Diversity Plus: 3C Assay for Morphology Visualization (AID 2283025); details: primary human endothelial cells (HUVEC);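 also: fitted both ways so gain or loss versus DMSO counts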;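 as to AC50: light microscopy image of cell morphology used as background control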
Procedure, shortened: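 Light-microscopy morphology readout, 24 h exposure, human primary umbilical vein endothelium; analysed relative to DMSO with bidirectional fitting.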

Measured: AC50

Cc1ccc(N=C=O)cc1N=C=O
active: [10] 20 µM | [19] 28.5 µM
not listed: [20]
inactive: all other assays above

[Cl-].[Cl-].[Hg+2]
inactive: [5] | [7]
active: [1] 31.4 µM | [20] 37.5 µM | [2] 33 µM | [3] 20 µM | [4] 34.7 µM | [6] 30 µM | [8] 30.2 µM | [9] 29.7 µM | [10] 34.9 µM | [11] 36.5 µM | [13] 30.9 µM | [14] 31.6 µM | [15] 31.5 µM | [16] 31.9 µM | [17] 31.8 µM | [18] 35.5 µM | [19] 25.4 µM

CCC12COCN1COC2
not listed: [12]
inactive: all other assays above

ClC1=C(Cl)C2(Cl)C3C(Cl)C=CC3C1(Cl)C2(Cl)Cl (stereo unspecified)
inactive: [1] | [4] | [5] | [14] | [15]
active: [20] 37.3 µM | [2] 28.5 µM | [3] 33.4 µM | [6] 34.7 µM | [7] 20 µM | [8] 26.2 µM | [9] 32.4 µM | [10] 32.3 µM | [11] 31.3 µM | [13] 35 µM | [16] 27.2 µM | [17] 20 µM | [18] 34.6 µM | [19] 29.3 µM

Brc1ccc(Oc2ccccc2)cc1
not listed: [12]
inactive: all other assays above

CC(C)(OOC(C)(C)c1ccccc1)c1ccccc1
active: [1] 11.4 µM | [2] 35.9 µM | [3] 32.3 µM | [7] 37.3 µM | [8] 27.7 µM | [9] 26.4 µM | [15] 11.6 µM | [19] 28.8 µM
not listed: [12] | [20]
inactive: all other assays above

CN(C)[C@@H]1C(=O)C(C(N)=O)=C(O)[C@@]2(O)C(=O)C3=C(O)c4c(O)cccc4[C@@](C)(O)[C@H]3C[C@@H]12
not listed: [12] | [20]
inactive: all other assays above
